From PubChem BioAssay (Tox21)
Inconclusive results are not listed. Where a call stands in place of a potency, no number is given. A number with no mark means an inactive call. Activity calls are given as the source filed them. Unless noted, the call rests on the fitted dose curve; in most records, active means well fitted cell-killing curve with a large enough effect in the repeat runs; inconclusive means weak or mixed curves, or effect the other way; inactive means flat fitted curve, though single readings scatter.

Biological target: Estrogen receptor beta (Homo sapiens) (UniProt Q92731)
Assay: qHTS assay to identify small molecule antagonists of the estrogen receptor beta (ER-beta) signaling pathway (AID 1259378; active means well fitted inhibition curve with a large enough effect in the signal ratio in the repeat runs, not every such curve was filed as active; the % refers to the signal ratio)
Details: ER-beta-UAS-bla HEK293T, beta-lactamase FRET ratio, 16 h; series mostly up to 92.4 µM
In short: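 Antagonist mode: compounds added to beta-lactamase reporter HEK293T ER-beta-UAS cells stimulated with E2 (1nM final), 16 hr at 37C. LiveBLAzer B/G FRET substrate, 2 hours room temperature, fluorescence read-out.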

Chain of Estrogen receptor beta (Homo sapiens) (Q92731 whole entry, looked up): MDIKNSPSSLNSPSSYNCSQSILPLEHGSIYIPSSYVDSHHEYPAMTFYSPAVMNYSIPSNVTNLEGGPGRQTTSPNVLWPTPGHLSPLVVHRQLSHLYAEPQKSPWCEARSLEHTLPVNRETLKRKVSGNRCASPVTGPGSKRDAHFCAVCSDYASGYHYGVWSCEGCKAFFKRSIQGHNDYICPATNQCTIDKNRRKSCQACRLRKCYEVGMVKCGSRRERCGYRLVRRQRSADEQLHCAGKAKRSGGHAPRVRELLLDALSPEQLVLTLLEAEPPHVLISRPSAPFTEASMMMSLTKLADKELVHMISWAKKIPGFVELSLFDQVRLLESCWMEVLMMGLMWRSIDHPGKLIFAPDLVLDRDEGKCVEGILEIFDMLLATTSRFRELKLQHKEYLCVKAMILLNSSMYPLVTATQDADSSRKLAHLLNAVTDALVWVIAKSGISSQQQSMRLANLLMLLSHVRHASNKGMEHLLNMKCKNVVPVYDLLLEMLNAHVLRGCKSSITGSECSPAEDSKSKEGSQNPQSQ

Row | Structure (SMILES) | Potency | activity, negative = inhibition
1 | CCOC(=O)C1CC(=O)C(=C(O)C2CC2)C(=O)C1 (stereo unspecified) | inactive | 
2 | Cc1ccc([N+](=O)[O-])cc1Cl | inactive | 
3 | Cc1ccc([N+](=O)[O-])c(N)c1 | inactive | 
4 | CN(C)C(=O)NC1(c2ccccc2)CCN(CCC[C@]2(c3ccc(Cl)c(Cl)c3)CCCN(C(=O)c3ccccc3)C2)CC1 |  | -8.74% [at 19 µM]
5 | CCC1(C)NC(=O)NC1=O (stereo unspecified) | inactive | 
6 | Cc1cn([C@@H]2O[C@H](CO)[C@@H](O)[C@@H]2F)c(=O)[nH]c1=O | inactive | 
7 | CC[C@H]1CC[C@H](NCc2cc3c(cc2OC)[C@H]2C[C@H]2C(=O)N3C)[C@H](c2ccccc2)N1 | inactive | 
8 | COc1cc(N)c(Cl)cc1C(=O)NC1CCN(Cc2ccccc2)CC1 | inactive | 
9 | O=CCCc1ccccc1 | inactive | 
10 | O=C1Nc2ccc([N+](=O)[O-])cc2C1=O | inactive | 

Test system: not listed separately
Assay: qHTS assay to identify small molecule agonists of the androgen receptor (AR) signaling pathway in the presence of an antagonist - cell viability counter screen (AID 1259379);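 further: MDA-kb2 human breast cancer cells carrying an MMTV luciferase reporter; nearly all actives have a fitted effect of over 25% in size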
Details: MDA-kb2 viability, CellTiter-Fluor, 16 h; series mostly up to 92.4 µM
In short: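 A CellTiter-Fluor read-out measured viability of MDA-kb2 reporter cells (MMTV promoter with AR and GR response elements). Treatment: nilutamide 3.0uM final with compounds at 15 concentrations, 16 hr, 37C, 0% CO2.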

Row | Structure (SMILES) | Potency | activity change, negative = cytotoxicity
11 | CC1(O)CSC(C)(O)CS1 (stereo unspecified) | inactive | 
12 | O=C(CCCl)NCc1ccccc1 | inactive | 
13 | Cc1ccc(C)c(N)c1 | inactive | 
14 | CCc1cc2cc(OC)c(OC)cc2c(Cc2ccccc2)n1 | inactive | 
15 | NS(=O)(=O)c1cc(-c2nn[nH]n2)c(NCc2cccs2)cc1Cl | inactive | 
16 | CC1=C2[C@H](/C=C(\C)C(=O)O)CC[C@@H](C)[C@H]2CC1 | inactive | 
17 | COC(=O)N[C@H](C(=O)N[C@@H](Cc1ccccc1)[C@@H](O)CN(Cc1ccc(-c2ccccn2)cc1)NC(=O)[C@@H](NC(=O)OC)C(C)(C)C)C(C)(C)C | inactive | 
18 | O=c1oc2c(O)c(O)cc3c(=O)oc4c(O)c(O)cc1c4c23 |  | -4.09% [at 19 µM]
19 | CCCCCOc1ccc(C2SC(=O)NC2=O)cc1OCC (stereo unspecified) | inactive | 
20 | C=CCCC=C | inactive | 
21 | C=CCCCCCCCCO | inactive | 
22 | O=c1[nH]c(=O)n([C@H]2C[C@H](O)[C@@H](CO)O2)cc1C(F)(F)F | inactive | 
23 | FC(F)(F)C(Cl)(Cl)Cl | inactive | 
24 | CC1=CC(=O)CC(C)(C)C1=O | inactive | 
25 | O=S(=O)(O)C(F)(F)F | inactive | 
26 | Cc1c(-c2ccccc2)oc2c(C(=O)OCCN3CCCCC3)cccc2c1=O | inactive | 
27 | CCN(CC)CC1CCCCN1CC(=O)N1c2ccccc2C(=O)Nc2cccnc21 (stereo unspecified) | inactive | 
28 | Cc1cc(S(=O)(=O)O)c(N)cc1Cl | inactive | 
29 | CC(C)O | inactive | 
30 | CCCCC(CC)COC(=O)COc1cc(Cl)c(Cl)cc1Cl (stereo unspecified) | inactive | 
31 | O=C(O)c1ccccc1Nc1cc(Cl)ccc1C(=O)O |  | -0.898% [at 19 µM]
32 | COC(=O)/C=C(/C)N | inactive | 
33 | CCCCCCn1c(=O)c2c(ncn2C)n(C)c1=O | inactive | 
34 | Cc1ncc(CO)c(CN)c1O | inactive | 
35 | CCCCCCCCCC#N | inactive | 
36 | COc1ccccc1N1CCN(CCCNc2cc(=O)n(C)c(=O)n2C)CC1 | inactive | 
37 | CC(Oc1c(Cl)cccc1Cl)C1=NCCN1 (stereo unspecified) | inactive | 
38 | CCCCCCCCOC(=O)CCCCCCCCC(=O)OCCCCCCCC | inactive | 

Test system: not listed separately
Assay: qHTS assay to identify small molecule agonists of the estrogen receptor beta (ER-beta) signaling pathway - cell viability counter screen (AID 1259380); further: nearly all actives have a fitted effect of over 30% in size; further: potency means the concentration at half of the fitted maximal effect
Details: ER-beta-bla HEK293T viability, CellTiter-Glo luminescence, 16 h; series mostly up to 92.4 µM
In short: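 Cells used were ER-beta-UAS-bla HEK293T in medium with 2% charcoal-stripped FBS. They were treated for 16 hr at 37C. Viability came from CellTiter-Glo luminescence.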

Row | Structure (SMILES) | Potency | activity change, negative = cytotoxicity
39 | CC1(O)CSC(C)(O)CS1 (stereo unspecified) | inactive | 
40 | Cc1ccc([N+](=O)[O-])cc1Cl | inactive | 
41 | O=C(CCCl)NCc1ccccc1 | inactive | 
42 | Cc1ccc(C)c(N)c1 | inactive | 
43 | CCc1cc2cc(OC)c(OC)cc2c(Cc2ccccc2)n1 | inactive | 
44 | NS(=O)(=O)c1cc(-c2nn[nH]n2)c(NCc2cccs2)cc1Cl | inactive | 
45 | Cc1ccc([N+](=O)[O-])c(N)c1 | inactive | 
46 | CC1=C2[C@H](/C=C(\C)C(=O)O)CC[C@@H](C)[C@H]2CC1 | 25.2 µM (active) | 
47 | COC(=O)N[C@H](C(=O)N[C@@H](Cc1ccccc1)[C@@H](O)CN(Cc1ccc(-c2ccccn2)cc1)NC(=O)[C@@H](NC(=O)OC)C(C)(C)C)C(C)(C)C | inactive | 
48 | O=c1oc2c(O)c(O)cc3c(=O)oc4c(O)c(O)cc1c4c23 |  | 7.11% [at 19 µM]
49 | CCCCCOc1ccc(C2SC(=O)NC2=O)cc1OCC (stereo unspecified) | 29.8 µM (active) | 
50 | C=CCCC=C | inactive | 
51 | C=CCCCCCCCCO | inactive | 
52 | O=c1[nH]c(=O)n([C@H]2C[C@H](O)[C@@H](CO)O2)cc1C(F)(F)F | inactive | 
53 | FC(F)(F)C(Cl)(Cl)Cl | inactive | 
54 | CC1=CC(=O)CC(C)(C)C1=O | inactive | 
55 | O=S(=O)(O)C(F)(F)F | inactive | 

Row | Structure (SMILES) | Potency | activity change, negative = cytotoxicity
56 | Cc1c(-c2ccccc2)oc2c(C(=O)OCCN3CCCCC3)cccc2c1=O | inactive | 
57 | CCN(CC)CC1CCCCN1CC(=O)N1c2ccccc2C(=O)Nc2cccnc21 (stereo unspecified) | inactive | 
58 | Cc1cc(S(=O)(=O)O)c(N)cc1Cl | inactive | 
59 | CC(C)O | inactive | 
60 | CCC1(C)NC(=O)NC1=O (stereo unspecified) | inactive | 
61 | Cc1cn([C@@H]2O[C@H](CO)[C@@H](O)[C@@H]2F)c(=O)[nH]c1=O | inactive | 
62 | CCCCC(CC)COC(=O)COc1cc(Cl)c(Cl)cc1Cl (stereo unspecified) | inactive | 
63 | O=C(O)c1ccccc1Nc1cc(Cl)ccc1C(=O)O |  | -3.75% [at 19 µM]
64 | COC(=O)/C=C(/C)N | inactive | 
65 | CCCCCCn1c(=O)c2c(ncn2C)n(C)c1=O | inactive | 
66 | Cc1ncc(CO)c(CN)c1O | inactive | 
67 | O=CCCc1ccccc1 | inactive | 
68 | CCCCCCCCCC#N | inactive | 
69 | COc1ccccc1N1CCN(CCCNc2cc(=O)n(C)c(=O)n2C)CC1 | inactive | 
70 | CC(Oc1c(Cl)cccc1Cl)C1=NCCN1 (stereo unspecified) | inactive | 
71 | CCCCCCCCOC(=O)CCCCCCCCC(=O)OCCCCCCCC | inactive | 
